{"source": "paper PMC11062922", "about": "(Nature Chemical Biology, 2023)", "key": {"BUB1": {"test_system": "BUB1", "parameters": "species or system human, MV4-11 + K-562 + COLO205 + SK-N-BE2 + OVCAR-8", "conditions": "read-out: apparent Kd; compound concentrations: 100 nM and 1000 nM (sheet 'Samples'), CATDS: 2.1802873020005002E-2; n = 1"}, "CDC42BPA": {"test_system": "CDC42BPA", "parameters": "species or system human, MV4-11 + K-562 + COLO205 + SK-N-BE2 + OVCAR-8", "conditions": "read-out: apparent Kd; compound concentrations: 100 nM and 1000 nM (sheet 'Samples'), CATDS: 2.9689579346921902E-2; n = 1"}, "CDC42BPB": {"test_system": "CDC42BPB", "parameters": "species or system human, MV4-11 + K-562 + COLO205 + SK-N-BE2 + OVCAR-8", "conditions": "read-out: apparent Kd; compound concentrations: 100 nM and 1000 nM (sheet 'Samples'), CATDS: 2.9604428475736501E-2; n = 1"}, "CDC42BPG": {"test_system": "CDC42BPG", "parameters": "species or system human, MV4-11 + K-562 + COLO205 + SK-N-BE2 + OVCAR-8", "conditions": "read-out: apparent Kd; compound concentrations: 100 nM and 1000 nM (sheet 'Samples'), CATDS: 3.5199852415490701E-2; n = 1"}, "CDC7": {"test_system": "CDC7", "parameters": "species or system human, MV4-11 + K-562 + COLO205 + SK-N-BE2 + OVCAR-8", "conditions": "read-out: apparent Kd; compound concentrations: 100 nM and 1000 nM (sheet 'Samples'), CATDS: 2.6746378417374699E-2; n = 1"}, "CDK4": {"test_system": "CDK4", "parameters": "species or system human, MV4-11 + K-562 + COLO205 + SK-N-BE2 + OVCAR-8", "conditions": "read-out: apparent Kd; compound concentrations: 100 nM and 1000 nM (sheet 'Samples'), CATDS: 2.4664855297043799E-2; n = 1"}, "CLK4": {"test_system": "CLK4", "parameters": "species or system human, MV4-11 + K-562 + COLO205 + SK-N-BE2 + OVCAR-8", "conditions": "read-out: apparent Kd; compound concentrations: 100 nM and 1000 nM (sheet 'Samples'), CATDS: 2.52027212323017E-2; n = 1"}, "DYRK1A": {"test_system": "DYRK1A", "parameters": "species or system human, MV4-11 + K-562 + COLO205 + SK-N-BE2 + OVCAR-8", "conditions": "read-out: apparent Kd; compound concentrations: 100 nM and 1000 nM (sheet 'Samples'), CATDS: 2.7886290868283401E-2; n = 1"}, "GSK3A": {"test_system": "GSK3A", "parameters": "species or system human, MV4-11 + K-562 + COLO205 + SK-N-BE2 + OVCAR-8", "conditions": "read-out: apparent Kd; compound concentrations: 100 nM and 1000 nM (sheet 'Samples'), CATDS: 3.2478486549428802E-2; n = 1"}, "GSK3B": {"test_system": "GSK3B", "parameters": "species or system human, MV4-11 + K-562 + COLO205 + SK-N-BE2 + OVCAR-8", "conditions": "read-out: apparent Kd; compound concentrations: 100 nM and 1000 nM (sheet 'Samples'), CATDS: 2.76286010769239E-2; n = 1"}, "NNT": {"test_system": "NNT", "parameters": "species or system human, MV4-11 + K-562 + COLO205 + SK-N-BE2 + OVCAR-8", "conditions": "read-out: apparent Kd; compound concentrations: 100 nM and 1000 nM (sheet 'Samples'), CATDS: 2.2589714418096801E-2; n = 1"}, "PIM1": {"test_system": "PIM1", "parameters": "species or system human, MV4-11 + K-562 + COLO205 + SK-N-BE2 + OVCAR-8", "conditions": "read-out: apparent Kd; compound concentrations: 100 nM and 1000 nM (sheet 'Samples'), CATDS: 3.4638112150075201E-2; n = 1"}, "PKN1": {"test_system": "PKN1", "parameters": "species or system human, MV4-11 + K-562 + COLO205 + SK-N-BE2 + OVCAR-8", "conditions": "read-out: apparent Kd; compound concentrations: 100 nM and 1000 nM (sheet 'Samples'), CATDS: 6.9293964383533801E-2; n = 1"}, "PKN2": {"test_system": "PKN2", "parameters": "species or system human, MV4-11 + K-562 + COLO205 + SK-N-BE2 + OVCAR-8", "conditions": "read-out: apparent Kd; compound concentrations: 100 nM and 1000 nM (sheet 'Samples'), CATDS: 0.13828274878435901; n = 1"}, "PKN3": {"test_system": "PKN3", "parameters": "species or system human, MV4-11 + K-562 + COLO205 + SK-N-BE2 + OVCAR-8", "conditions": "read-out: apparent Kd; compound concentrations: 100 nM and 1000 nM (sheet 'Samples'), CATDS: 2.6445492378014E-2; n = 1"}, "PRKACA": {"test_system": "PRKACA", "parameters": "species or system human, MV4-11 + K-562 + COLO205 + SK-N-BE2 + OVCAR-8", "conditions": "read-out: apparent Kd; compound concentrations: 100 nM and 1000 nM (sheet 'Samples'), CATDS: 2.2371204771335199E-2; n = 1"}, "PRKCA": {"test_system": "PRKCA", "parameters": "species or system human, MV4-11 + K-562 + COLO205 + SK-N-BE2 + OVCAR-8", "conditions": "read-out: apparent Kd; compound concentrations: 100 nM and 1000 nM (sheet 'Samples'), CATDS: 3.9494099322939E-2; n = 1"}, "PRKCB": {"test_system": "PRKCB", "parameters": "species or system human, MV4-11 + K-562 + COLO205 + SK-N-BE2 + OVCAR-8", "conditions": "read-out: apparent Kd; compound concentrations: 100 nM and 1000 nM (sheet 'Samples'), CATDS: 4.76963750103866E-2; n = 1"}, "PRKCD": {"test_system": "PRKCD", "parameters": "species or system human, MV4-11 + K-562 + COLO205 + SK-N-BE2 + OVCAR-8", "conditions": "read-out: apparent Kd; compound concentrations: 100 nM and 1000 nM (sheet 'Samples'), CATDS: 6.0948363535237499E-2; n = 1"}, "PRKCI": {"test_system": "PRKCI", "parameters": "species or system human, MV4-11 + K-562 + COLO205 + SK-N-BE2 + OVCAR-8", "conditions": "read-out: apparent Kd; compound concentrations: 100 nM and 1000 nM (sheet 'Samples'), CATDS: 3.5414471461485103E-2; n = 1"}, "PRKCQ": {"test_system": "PRKCQ", "parameters": "species or system human, MV4-11 + K-562 + COLO205 + SK-N-BE2 + OVCAR-8", "conditions": "read-out: apparent Kd; compound concentrations: 100 nM and 1000 nM (sheet 'Samples'), CATDS: 2.3037545247832199E-2; n = 1"}, "PRKG1": {"test_system": "PRKG1", "parameters": "species or system human, MV4-11 + K-562 + COLO205 + SK-N-BE2 + OVCAR-8", "conditions": "read-out: apparent Kd; compound concentrations: 100 nM and 1000 nM (sheet 'Samples'), CATDS: 3.8596421043345E-2; n = 1"}, "PRKX;PRKY": {"test_system": "PRKX;PRKY", "parameters": "species or system human, MV4-11 + K-562 + COLO205 + SK-N-BE2 + OVCAR-8", "conditions": "read-out: apparent Kd; compound concentrations: 100 nM and 1000 nM (sheet 'Samples'), CATDS: 4.0324961931199298E-2; n = 1"}, "Q6ZSR9": {"molecular_target": "Q6ZSR9 (human, UniProt Q6ZSR9)", "sequence (Q6ZSR9 whole entry, looked up)": "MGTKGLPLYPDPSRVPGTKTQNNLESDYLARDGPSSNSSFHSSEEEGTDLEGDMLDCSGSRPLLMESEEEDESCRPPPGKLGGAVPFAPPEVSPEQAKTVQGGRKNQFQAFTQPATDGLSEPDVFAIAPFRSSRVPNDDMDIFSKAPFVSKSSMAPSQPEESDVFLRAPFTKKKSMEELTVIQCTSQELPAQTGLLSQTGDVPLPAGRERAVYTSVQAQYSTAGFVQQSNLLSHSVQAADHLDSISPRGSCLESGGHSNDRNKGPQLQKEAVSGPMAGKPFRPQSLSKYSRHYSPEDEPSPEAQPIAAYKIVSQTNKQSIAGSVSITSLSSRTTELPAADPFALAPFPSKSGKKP", "parameters": "species or system MV4-11 + K-562 + COLO205 + SK-N-BE2 + OVCAR-8", "conditions": "read-out: apparent Kd; compound concentrations: 100 nM and 1000 nM (sheet 'Samples'), CATDS: 2.23637013148167E-2; n = 1"}, "ROCK1": {"test_system": "ROCK1", "parameters": "species or system human, MV4-11 + K-562 + COLO205 + SK-N-BE2 + OVCAR-8", "conditions": "read-out: apparent Kd; compound concentrations: 100 nM and 1000 nM (sheet 'Samples'), CATDS: 0.20486846489085001; n = 1"}, "ROCK2": {"test_system": "ROCK2", "parameters": "species or system human, MV4-11 + K-562 + COLO205 + SK-N-BE2 + OVCAR-8", "conditions": "read-out: apparent Kd; compound concentrations: 100 nM and 1000 nM (sheet 'Samples'), CATDS: 0.25564914108925302; n = 1"}, "RPS6KA3": {"test_system": "RPS6KA3", "parameters": "species or system human, MV4-11 + K-562 + COLO205 + SK-N-BE2 + OVCAR-8", "conditions": "read-out: apparent Kd; compound concentrations: 100 nM and 1000 nM (sheet 'Samples'), CATDS: 2.2411381111350701E-2; n = 1"}, "RPS6KA4": {"test_system": "RPS6KA4", "parameters": "species or system human, MV4-11 + K-562 + COLO205 + SK-N-BE2 + OVCAR-8", "conditions": "read-out: apparent Kd; compound concentrations: 100 nM and 1000 nM (sheet 'Samples'), CATDS: 2.93060004016619E-2; n = 1"}, "RPS6KA5": {"test_system": "RPS6KA5", "parameters": "species or system human, MV4-11 + K-562 + COLO205 + SK-N-BE2 + OVCAR-8", "conditions": "read-out: apparent Kd; compound concentrations: 100 nM and 1000 nM (sheet 'Samples'), CATDS: 7.09289008095534E-2; n = 1"}, "RPS6KB1": {"test_system": "RPS6KB1", "parameters": "species or system human, MV4-11 + K-562 + COLO205 + SK-N-BE2 + OVCAR-8", "conditions": "read-out: apparent Kd; compound concentrations: 100 nM and 1000 nM (sheet 'Samples'), CATDS: 3.4363243173278199E-2; n = 1"}}, "data": [{"smiles": "CCn1c(-c2nonc2N)nc2cncc(C(=O)NCCNC)c21", "note": "[GW876790X]", "values": [{"measurement": "potency estimated from few doses", "setting": "BUB1", "result": 2400, "unit": "nM"}, {"measurement": "potency estimated from few doses", "setting": "CDC42BPA", "result": 783, "unit": "nM"}, {"measurement": "potency estimated from few doses", "setting": "CDC42BPB", "result": 790, "unit": "nM"}, {"measurement": "potency estimated from few doses", "setting": "CDC42BPG", "result": 498, "unit": "nM"}, {"measurement": "potency estimated from few doses", "setting": "CDC7", "result": 1080, "unit": "nM"}, {"measurement": "potency estimated from few doses", "setting": "CDK4", "result": 1430, "unit": "nM"}, {"measurement": "potency estimated from few doses", "setting": "CLK4", "result": 1320, "unit": "nM"}, {"measurement": "potency estimated from few doses", "setting": "DYRK1A", "result": 944, "unit": "nM"}, {"measurement": "potency estimated from few doses", "setting": "GSK3A", "result": 612, "unit": "nM"}, {"measurement": "potency estimated from few doses", "setting": "GSK3B", "result": 971, "unit": "nM"}, {"measurement": "potency estimated from few doses", "setting": "NNT", "result": 2030, "unit": "nM"}, {"measurement": "potency estimated from few doses", "setting": "PIM1", "result": 519, "unit": "nM"}, {"measurement": "potency estimated from few doses", "setting": "PKN1", "result": 118, "unit": "nM"}, {"measurement": "potency estimated from few doses", "setting": "PKN2", "result": 35.1, "unit": "nM"}, {"measurement": "potency estimated from few doses", "setting": "PKN3", "result": 1120, "unit": "nM"}, {"measurement": "potency estimated from few doses", "setting": "PRKACA", "result": 2120, "unit": "nM"}, {"measurement": "potency estimated from few doses", "setting": "PRKCA", "result": 378, "unit": "nM"}, {"measurement": "potency estimated from few doses", "setting": "PRKCB", "result": 249, "unit": "nM"}, {"measurement": "potency estimated from few doses", "setting": "PRKCD", "result": 152, "unit": "nM"}, {"measurement": "potency estimated from few doses", "setting": "PRKCI", "result": 491, "unit": "nM"}, {"measurement": "potency estimated from few doses", "setting": "PRKCQ", "result": 1870, "unit": "nM"}, {"measurement": "potency estimated from few doses", "setting": "PRKG1", "result": 399, "unit": "nM"}, {"measurement": "potency estimated from few doses", "setting": "PRKX;PRKY", "result": 361, "unit": "nM"}, {"measurement": "potency estimated from few doses", "setting": "Q6ZSR9", "result": 2130, "unit": "nM"}, {"measurement": "potency estimated from few doses", "setting": "ROCK1", "result": 19.1, "unit": "nM"}, {"measurement": "potency estimated from few doses", "setting": "ROCK2", "result": 13.9, "unit": "nM"}, {"measurement": "potency estimated from few doses", "setting": "RPS6KA3", "result": 2110, "unit": "nM"}, {"measurement": "potency estimated from few doses", "setting": "RPS6KA4", "result": 813, "unit": "nM"}, {"measurement": "potency estimated from few doses", "setting": "RPS6KA5", "result": 113, "unit": "nM"}, {"measurement": "potency estimated from few doses", "setting": "RPS6KB1", "result": 529, "unit": "nM"}]}]}
